In PubChem BioAssay (Tox21):
Values without a mark were called inactive. Calls of active or inactive are those of the source. Calls follow the shape of the full dose curve.
% is scaled to controls: 0 for no effect and ±100 for the full control effect.

Test: qHTS assay to identify small molecule agonists of the estrogen related receptor (ERR) signaling pathway from Tox21 library (AID 1224849); also: nearly all actives have a fitted effect of over 15% in size
Conditions: ERR reporter cell line, ONE-Glo luciferase, 18 h; series mostly up to 92.4 µM; activity change, positive = activation: at the top concentration
Text: National Center for Advancing Translational Sciences [NCATS]
NIH Chemical Genomics Center [NCGC]
U.S. Environmental Protection Agency [EPA]
National Institutes of Environmental Health Sciences [NIEHS]
National Toxicology Program [NTP]
Estrogen related receptors (ERRs), the first orphan nuclear receptors discovered, play an important role in the control of cellular energy metabolism. ERRs are required for high-energy production in response to the environmental challenges. ERR-alpha was also identified as an adverse marker for breast cancer progression; ERR-alpha-positive tumors have a poor prognosis. To screen and to identify environmental compounds that perturb the ERR signaling pathways could provide valuable information for potential therapeutic or preventive measures in the treatment of metabolic disease. For identifying ERR agonists, ERR cell line (provided by NTP) has been used to screen Tox21 10K library.
The ERR cells were dispensed at 2,000 cells/5 ul/well in 1536-well white plates using a Multidrop dispenser. After the assay plates were incubated at a 37 C/5% CO2 incubator for 6 hours, 23 nL of compounds dissolved in DMSO, positive and negative controls or DMSO only was transferred to the assay plate by a pin tool. The plates were incubated at 37 C for 18 hours. 4 ul/well of One-Glo reagent was added into the assay plates using a Flying Reagent Dispenser. After 30-minute incubation at room temperature, the luminescence intensity in the plates was measured using a ViewLux plate reader.
With `CC1(C)NC(=O)NC1=O` the outcome was “inactive”.
In the case of `CC(C)(C#N)c1cc(Cn2cncn2)cc(C(C)(C)C#N)c1`, the outcome was “inactive”.
For `CC(CCl)OP(=O)(OC(C)CCl)OC(C)CCl` (stereo not given), the “activity change, positive = activation” value was -7.27%.
With `CCCCCC(=O)O` the outcome was “inactive”.
In the case of `N#Cc1ccccc1`, the outcome was “inactive”.
With `CC(=O)CCC=C(C)C` the outcome was “inactive”.
For `O=C1c2ccccc2CCc2ccccc21`, the outcome was “inactive”.
For `OCc1ccccc1`, the outcome was “inactive”.
For `O=S(=O)(O)c1ccccc1`, the outcome was “inactive”.
In the case of `C=C(C)CNCC`, the outcome was “inactive”.
For `Cc1ccc([N+](=O)[O-])cc1S(=O)(=O)O`, the outcome was “inactive”.
With `COc1ccc(OC)cc1` the outcome was “inactive”.
For `NCCCCCCN`, the outcome was “inactive”.
With `Cc1ccc2ncccc2c1` the outcome was “inactive”.
For `C=CC(=O)OCCC(=O)O`, the “activity change, positive = activation” value was 9.01%.
In the case of `CC(C)c1cccc(C(C)C)c1`, the outcome was “inactive”.
With `CCNc1cccc(C)c1` the outcome was “inactive”.
For `CCOCC(=O)O`, the outcome was “inactive”.
With `CC(=O)OCc1ccco1` the outcome was “inactive”.
For `O=C(O)c1ccc(C(=O)O)c(C(=O)O)c1`, the outcome was “inactive”.
For `CC(C)(Oc1ccc(CCNC(=O)c2ccc(Cl)cc2)cc1)C(=O)O`, the outcome was “inactive”.
With `Cc1ccc(S(=O)(=O)N=C=O)cc1` the outcome was “inactive”.
In the case of `CC(=O)CC(C)(C)O`, the outcome was “inactive”.
With `NCCNCCN` the outcome was “inactive”.
For `CCCOC(=O)c1ccccc1`, the outcome was “inactive”.
In the case of `CCO[Si](CCCN)(OCC)OCC`, the outcome was “inactive”.
With `CC(=O)OC1CC(C)OC(C)O1` (stereo not given) the outcome was “inactive”.
With `O=C(O)CCCCCCCCC(=O)O` the outcome was “inactive”.
In the case of `O=C(O)Cn1c(=O)n(Cc2ccc(Br)cc2F)c(=O)c2ccc(Cl)cc21`, the outcome was “inactive”.
With `CCc1ccccc1CC` the outcome was “inactive”.
With `Cc1ccc(C(C)C)c(O)c1` the outcome was “inactive”.
For `COC(=O)c1cccnc1`, the outcome was “inactive”.
For `O=C1C(c2[nH]c3ccccc3c2O)=Nc2ccccc21`, the “activity change, positive = activation” value was 1.92%.
In the case of `CC(C)CC(=O)CC(C)CC(C)C` (stereo not given), the outcome was “inactive”.
In the case of `O=C(O)c1cc2ccccc2cc1O`, the outcome was “inactive”.
With `CC1(C)S[C@@H]2[C@H](NC(=O)COc3ccccc3)C(=O)N2[C@H]1C(=O)O` the outcome was “inactive”.
In the case of `O=C1CCCC1`, the outcome was “inactive”.
For `O=S(=O)(O)c1ccc(N=Nc2c(O)ccc3cc(S(=O)(=O)O)ccc23)cc1`, the outcome was “inactive”.
In the case of `CN(C)CCOC(=O)COc1ccc(Cl)cc1`, the outcome was “inactive”.
With `CN(C)c1ccc(Cc2ccc(N(C)C)cc2)cc1` the outcome was “inactive”.
